DAX1 inh-1: blocks DAX1 repression of SF-1 activated StAR promoter. inhibition, % at 6.8 µM. AID 652010. 370,000 compounds, 1.1% hits. HEK293T StAR-luciferase reporter, SF-1/DAX-1 repression relief;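 active = inhibition above the mean over all tested compounds plus 3 SD, cut at about 3.6% in these data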;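 also: 0% = DAX-1 cells with DMSO and 100% = cells lacking DAX-1 with DMSO; higher inhibition means more luminescence from relief of DAX-1 repression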
ssDAF12 agonist: activates DAF-12 receptor from parasite S. stercoralis | activation, % at 6.8 µM | AID 652126 | 370,000 compounds, 1% hits | HEK293 ssDAF-12/GRIP1 lit1-tk-luc reporter, luminescence; % of 3 µM dafachronic acid response;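 active = activation above the mean over all tested compounds plus 3 SD, cut at about 0.9% in these data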;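 also: 0% = DMSO-only wells and 100% = 3 µM delta7-dafachronic acid wells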
hcDAF-12 act: H. contortus DAF-12 activation, primary screen | HEK293 hcDAF-12 lit1-tk-luc reporter, luminescence; 0% DMSO, 100% Δ7-dafachronic acid | activation, % at 6.8 µM | 370,000 compounds, 1.4% hits | AID 652067;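 active = activation above the mean of all tested compounds plus 3 SD, cut at about 5.5% in these data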;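 also: 100% = response to 3 µM Δ7-dafachronic acid high control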
hgDAF12 agonist: agonists of H. glycines DAF-12 nuclear receptor. 370,000 compounds, 1.8% hits. HEK293 GAL4-hgDAF12 UAS-luciferase reporter, agonist luminescence; normalized to butyrate control. activation, % at 6.8 µM;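 active = activation above a cutoff set at the mean of all screened compounds plus 3 SD, cut at about 10% in these data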;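 also: 0% = DMSO wells and 100% = sodium butyrate wells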
AHR activator: activates the human aryl hydrocarbon receptor; AHR-responsive luciferase reporter cells, luminescence; activation, % at 5 µM; AID 2796; 320,000 compounds, 2.5% hits; P35869; in the data active = activation above about 47%;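 also: 0% = vehicle wells and 100% = reference agonist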
DAX1 inh-2: NR0B1 (DAX1) inhibition; AID 504766; inhibition, % at 6.75 µM; HEK293 Gal4-DAX1 luciferase reporter, luminescence; 340,000 compounds, 0.99% hits; P51843;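 active = inhibition above the mean over all tested compounds plus 3 SD, cut at about 4.2% in these data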;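 also: 0% = DAX1-transfected cells with DMSO and 100% = empty-vector control cells with DMSO; inhibition shows as a rise in luminescence from relieved DAX1 repression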
Target sequence (P51843 207-470 limits assumed): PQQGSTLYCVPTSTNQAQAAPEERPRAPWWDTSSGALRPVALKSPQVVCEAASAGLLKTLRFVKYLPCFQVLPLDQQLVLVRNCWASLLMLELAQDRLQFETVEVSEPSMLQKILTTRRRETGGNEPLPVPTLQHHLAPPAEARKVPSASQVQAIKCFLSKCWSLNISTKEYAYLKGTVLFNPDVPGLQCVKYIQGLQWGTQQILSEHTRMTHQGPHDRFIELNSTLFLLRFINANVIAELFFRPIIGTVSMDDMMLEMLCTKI
* = called active by the depositor. Hits are enriched below; roughly 5.7% of the tested compounds scored in any of these assays.

Results for O=C(Nc1cccc([N+](=O)[O-])c1)c1ccncc1 ?
DAX1 inh-1: 0; ssDAF12 agonist: -1; hcDAF-12 act: -2; hgDAF12 agonist: -2; AHR activator: 18; DAX1 inh-2: 0

Results for O=C(Cn1cnc2ccccc2c1=O)c1ccc(Cl)cc1 ?
DAX1 inh-1: 1; ssDAF12 agonist: -1; hcDAF-12 act: 3; hgDAF12 agonist: 11*; DAX1 inh-2: -1

What do the screens show for `COc1ccc(Cc2c(-c3ccc(F)cc3)nc3c4ccccc4ccn23)c(C)c1`?
DAX1 inh-1: 1; ssDAF12 agonist: 1; hcDAF-12 act: 6.0*; hgDAF12 agonist: 3

What do the screens show for `COc1cccc(CSc2nnc(-c3ccco3)n2C)c1`?
DAX1 inh-1: 0; ssDAF12 agonist: -1; hcDAF-12 act: 1; hgDAF12 agonist: 1; AHR activator: -1; DAX1 inh-2: 5.2*

How did Nc1c2c(nc3ccccc13)CCCC2 do in these assays?
DAX1 inh-1: 0; ssDAF12 agonist: -1; hcDAF-12 act: 1; hgDAF12 agonist: 0; AHR activator: 20; DAX1 inh-2: 1

Results for CCC(=O)Nc1ccc(C(=O)N/N=C/c2cc(Br)c(OC)cc2OC)cc1 ?
DAX1 inh-1: 0; ssDAF12 agonist: 1.9*; hcDAF-12 act: 5; hgDAF12 agonist: 1; AHR activator: 6; DAX1 inh-2: 0

How did CCSc1nnc(NC(=O)Cn2cnc3c2c(=O)n(C)c(=O)n3C)s1 do in these assays?
DAX1 inh-1: -1; ssDAF12 agonist: -1; hcDAF-12 act: -2; hgDAF12 agonist: 0; AHR activator: 0; DAX1 inh-2: 0

Results for S=c1[nH]ncn1/N=C/c1ccccn1 ?
DAX1 inh-1: 0; ssDAF12 agonist: -1; hcDAF-12 act: 1; hgDAF12 agonist: 0; AHR activator: -3; DAX1 inh-2: 2

Results for O=C(NNC(=O)c1ccccc1OCc1ccccc1Cl)c1csc(N2CCOCC2)n1 ?
DAX1 inh-1: -2; ssDAF12 agonist: -1; hcDAF-12 act: -1; hgDAF12 agonist: 0; AHR activator: 14; DAX1 inh-2: -1

What do the screens show for `Cc1cc(C(=O)NN)c(C)o1`?
DAX1 inh-1: 1; ssDAF12 agonist: -1; hcDAF-12 act: 1; hgDAF12 agonist: 5; AHR activator: 10; DAX1 inh-2: 6.2*

How did Cc1cc(NS(=O)(=O)c2ccc(Nc3nc(-c4ccc(O)cc4)cs3)cc2)no1 do in these assays?
DAX1 inh-1: 0; ssDAF12 agonist: -1; hcDAF-12 act: -1; hgDAF12 agonist: 2; AHR activator: 60*; DAX1 inh-2: 2

Results for COc1ccc([N+](=O)[O-])cc1N(CC(=O)NCCCOC(C)C)S(C)(=O)=O ?
DAX1 inh-1: 0; ssDAF12 agonist: -2; hcDAF-12 act: 1; hgDAF12 agonist: 3; AHR activator: 1; DAX1 inh-2: 4

How did CCN1C(=S)SC(=O)C1=C1C=C(C)N(CCO)C(C)=C1 do in these assays?
DAX1 inh-1: 3.8*; ssDAF12 agonist: 0; hcDAF-12 act: 2; hgDAF12 agonist: 12*; AHR activator: 5; DAX1 inh-2: 4

How did NC(Cc1ccc(Cl)cc1)c1csc(Nc2ccc(S(N)(=O)=O)cc2)n1 (configuration not stated) do in these assays?
DAX1 inh-1: 4.3*; ssDAF12 agonist: -1; hcDAF-12 act: 0; hgDAF12 agonist: -1

How did C[C@@H]1CN([C@H](C)CO)C(=O)CCCn2cc(nn2)CO[C@H]1CN(C)C(=O)Nc1cccc(Oc2ccccn2)c1 do in these assays?
DAX1 inh-1: 0; ssDAF12 agonist: -1; hcDAF-12 act: -1; hgDAF12 agonist: 0; DAX1 inh-2: 6.3*

What do the screens show for `CC(=O)Nc1ccccc1C(=O)C(=O)Nc1ccc(C)c(C)c1`?
DAX1 inh-1: 2; ssDAF12 agonist: -1; hcDAF-12 act: 0; hgDAF12 agonist: 11*; AHR activator: -1; DAX1 inh-2: 3

Results for COc1ccc(-c2cc(C(=O)Nc3ccc(O)cc3)c3ccccc3n2)cc1OC ?
DAX1 inh-1: 0; ssDAF12 agonist: -2; hcDAF-12 act: -1; hgDAF12 agonist: 1; AHR activator: 10; DAX1 inh-2: 0

Results for COc1ccc(NC(=O)C2=CCN(S(=O)(=O)c3ccccc3)CC2)cc1OC ?
DAX1 inh-1: 0; ssDAF12 agonist: 0; hcDAF-12 act: -1; hgDAF12 agonist: -2; AHR activator: 5; DAX1 inh-2: -2

Results for CCOc1ccc(NC(=O)CN(C)C(=O)c2sc3ccccc3c2Cl)cc1OCC ?
DAX1 inh-1: 0; ssDAF12 agonist: -2; hcDAF-12 act: -1; hgDAF12 agonist: -3; AHR activator: 4; DAX1 inh-2: -2

Results for O=C(N/N=C/c1ccc(-c2ccccc2[N+](=O)[O-])o1)c1cccnc1 ?
DAX1 inh-1: -2; ssDAF12 agonist: -1; hcDAF-12 act: -2; hgDAF12 agonist: -6; AHR activator: 55*; DAX1 inh-2: -1

What do the screens show for `COc1cccc(C(=O)Nc2ccc(C)cc2)c1`?
DAX1 inh-1: 4.0*; ssDAF12 agonist: 1.6*; hcDAF-12 act: 5; hgDAF12 agonist: 9; AHR activator: 10; DAX1 inh-2: 1

Results for CN(Cc1nc(Cc2cccc(F)c2)no1)CC1CCOCC1 ?
DAX1 inh-1: 0; ssDAF12 agonist: -1; hcDAF-12 act: -1; hgDAF12 agonist: -1; AHR activator: 2; DAX1 inh-2: 0

What do the screens show for `Cc1cc(C(=O)Nc2ccc(Br)cc2F)n(-c2ccccc2)n1`?
DAX1 inh-1: -1; ssDAF12 agonist: -1; hcDAF-12 act: 0; hgDAF12 agonist: 2; AHR activator: 17; DAX1 inh-2: 0

Results for O=C(CN1CCCC1)Nc1ccc(F)c(Cl)c1 ?
DAX1 inh-1: 0; ssDAF12 agonist: -1; hcDAF-12 act: 1; hgDAF12 agonist: -1; AHR activator: 0; DAX1 inh-2: -1

Results for C=CCn1c(=N)n(CC(=O)c2ccc(OC)cc2)c2ccccc21 ?
DAX1 inh-1: 1; ssDAF12 agonist: -1; hcDAF-12 act: -3; hgDAF12 agonist: 5; AHR activator: 67*; DAX1 inh-2: 2

How did COc1ccc(/C=N/n2cc(-c3ccccc3)nc2N)cc1 do in these assays?
AHR activator: 68*; DAX1 inh-2: 1

Screening results from PubChem.
